The record followed here is PubChem BioAssay AID651957 (The Scripps Research Institute Molecular Screening Center, 2012).

One may read the inhibition as the change of the read-out against control, counted positive when it falls.

The campaign covered roughly 370,000 compounds. About 620 (0.17%) were called active.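 The calls were made as follows: active = inhibition above the mean inhibition of all tested compounds plus 3 SD, set per campaign (cut at about 52% in these data); inactive = the rest.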 The entries come from a sample that favours actives as a whole.

Sequence of Nuclear receptor coactivator 2 (Homo sapiens) (Q15596 whole entry, looked up, the tested form may be a part): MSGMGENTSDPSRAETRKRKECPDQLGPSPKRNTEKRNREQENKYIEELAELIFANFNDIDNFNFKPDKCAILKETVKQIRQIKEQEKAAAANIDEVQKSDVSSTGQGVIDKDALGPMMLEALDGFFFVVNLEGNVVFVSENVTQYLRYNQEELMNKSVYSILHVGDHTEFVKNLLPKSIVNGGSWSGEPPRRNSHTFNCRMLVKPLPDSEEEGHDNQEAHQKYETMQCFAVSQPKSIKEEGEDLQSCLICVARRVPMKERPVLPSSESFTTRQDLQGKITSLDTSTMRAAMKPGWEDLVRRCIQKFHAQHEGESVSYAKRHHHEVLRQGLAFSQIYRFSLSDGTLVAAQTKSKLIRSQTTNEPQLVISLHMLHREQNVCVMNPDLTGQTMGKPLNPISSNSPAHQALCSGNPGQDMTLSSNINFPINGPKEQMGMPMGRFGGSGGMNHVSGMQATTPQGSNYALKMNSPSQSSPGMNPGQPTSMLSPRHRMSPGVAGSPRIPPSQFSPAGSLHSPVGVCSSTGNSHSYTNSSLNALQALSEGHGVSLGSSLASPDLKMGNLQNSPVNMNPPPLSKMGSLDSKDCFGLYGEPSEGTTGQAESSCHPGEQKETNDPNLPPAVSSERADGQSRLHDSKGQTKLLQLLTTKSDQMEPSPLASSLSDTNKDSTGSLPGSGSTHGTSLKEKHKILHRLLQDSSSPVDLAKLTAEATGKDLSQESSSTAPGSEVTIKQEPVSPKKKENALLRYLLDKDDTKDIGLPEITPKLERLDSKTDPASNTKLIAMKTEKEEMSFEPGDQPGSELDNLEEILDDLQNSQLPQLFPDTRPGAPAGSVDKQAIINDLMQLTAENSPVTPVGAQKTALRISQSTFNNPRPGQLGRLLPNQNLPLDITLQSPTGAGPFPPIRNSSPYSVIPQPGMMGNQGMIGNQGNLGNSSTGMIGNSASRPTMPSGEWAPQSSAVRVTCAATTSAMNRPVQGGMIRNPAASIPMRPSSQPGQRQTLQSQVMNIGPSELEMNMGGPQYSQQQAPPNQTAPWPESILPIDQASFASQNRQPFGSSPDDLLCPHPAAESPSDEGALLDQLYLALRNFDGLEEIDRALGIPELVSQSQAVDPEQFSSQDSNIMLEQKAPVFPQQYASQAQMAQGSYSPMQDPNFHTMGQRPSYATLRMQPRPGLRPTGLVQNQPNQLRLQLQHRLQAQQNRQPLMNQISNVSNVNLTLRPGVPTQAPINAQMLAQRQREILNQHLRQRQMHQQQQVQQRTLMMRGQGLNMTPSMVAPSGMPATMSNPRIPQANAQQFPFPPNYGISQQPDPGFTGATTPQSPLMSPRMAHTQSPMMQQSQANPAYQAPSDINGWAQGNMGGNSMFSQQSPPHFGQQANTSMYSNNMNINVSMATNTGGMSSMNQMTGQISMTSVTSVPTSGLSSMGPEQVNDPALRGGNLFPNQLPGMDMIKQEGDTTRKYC

This experiment concerns the target Nuclear receptor coactivator 2 (Homo sapiens) (UniProt Q15596). As to the kind of experiment: decrease of SRC2 fusion reporter luminescence – cell-based, SRC2 inhibitor project, primary screen (AID 651957).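 Also: 0% = DMSO treated cells and 100% = cells given Gossypol at 36 µM.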 Particulars: HEK293 GAL4-SRC2 luciferase reporter, at 9 µM, active compounds read high. In general terms: Reporter assays use an easily measured gene product as a stand-in for the process of interest.
With `Cc1sc2nc(SCC(=O)c3ccc(O)c(O)c3)n(Cc3ccco3)c(=O)c2c1C`, the inhibition was 8.73% (inactive).

`COc1ccc(-c2cc(-c3nnc(SCc4ccc([N+](=O)[O-])cc4)n3N)[nH]n2)cc1`: the inhibition was -26.2% (inactive). With `CCNC(=S)N1CCC(c2nc3cc(C)c(C)cc3[nH]2)CC1` the figure was -32.6% (inactive); with `CCOC(=O)N1CCN(C(=O)C[C@H]2C[C@@]3(C(=O)OC)C(=C[C@H](C(C)(C)C)O[C@@H]3C)N(Cc3ccc(Cl)cc3Cl)C2=O)CC1`, 23.9% (inactive). As to `C=CCNC(=O)c1sc(SC)cc1-c1ccc(Cl)cc1`, the inhibition is 3.88% (inactive). The result for `CC(=O)Nc1ccc(NC(=O)C(C)n2c3ccccc3c3nc(=O)cc(C)n32)cc1` (stereo unspecified) reads -6.71% (inactive). With `Cc1cccc(NC(=O)c2cc3c(C)nn(-c4ccccc4)c3s2)c1` the figure was 0.27% (inactive). The result for `OCCN1CCN(C(=S)c2ccc(-c3ccccc3)cc2)CC1` reads 71.1% (active).

Regarding `Cc1ccccc1NC(=O)c1nn(-c2ccc(F)c(F)c2)ccc1=O`, the inhibition is 1.35% (inactive). With `C/C=C/c1ccc(OCC(O)CN2CCCCCCC2)c(OC)c1` (stereo unspecified) the figure was 11.7% (inactive); with `Cc1cc(N2CCN(C(=O)OC(C)(C)C)C[C@H]2C)ccc1N1CCN(Cc2ccccc2)[C@H](C)C1`, -2.83% (inactive); with `CN(C)S(=O)(=O)c1ccc(NC(=O)COC(=O)Cn2[nH]c(=O)c3ccccc3c2=O)cc1`, 10.7% (inactive). The result for `CN1CCCCC(NC(=O)C(C)(C)C)C1=O` (stereo unspecified) reads -8.4% (inactive); that for `Cc1ccc(NC(=O)Nc2cc(C)nn2-c2ccccc2)cc1`, -32.3% (inactive); that for `CCC(C)(C)c1ccc(Oc2ccc(NC(=O)COC(=O)C3=COCCO3)cc2)cc1`, 56.6% (active). The result for `COCCCNC(=O)C[C@H]1C[C@@]2(C(=O)OC)C(=C[C@H](C(C)(C)C)O[C@@H]2C)N(Cc2ccc(Cl)cc2Cl)C1=O` reads 16.8% (inactive).

Consider `CCOc1ccc(NC(=O)COC(=O)C2CCC(=O)N2)c([N+](=O)[O-])c1` (stereo unspecified), for which the inhibition was -12.2% (inactive). For `NS(=O)(=O)c1ccc(CCNC(=O)CN2C(=O)c3ccccc3S2(=O)=O)cc1`, the inhibition is 1.66% (inactive). For the compound `CN(C)[C@H]1CCN(c2cccc3c2S(=O)(=O)N2CC[C@H](C2)O3)C1`, the inhibition was -9.6% (inactive).

For the compound `Cc1sc2ncn(CC(=O)NCCCC(=O)NCc3ccc(F)cc3)c(=O)c2c1C`, the inhibition is -10.8% (inactive). With `CCOC(=O)[C@]12CCCCC/C=C\1N(Cc1ccc(OC)cc1)C(=O)[C@H]2CC(=O)N1CCOCC1` the figure was 8.19% (inactive); with `C=CCOc1ccc(/C=C2\SC(=S)N(CCC(=O)O)C2=O)cc1`, 85.7% (active); with `CCOC(=O)C1CCCN(C(=O)c2cccc3ccccc23)CC1` (stereo unspecified), 7.84% (inactive). The result for `C=CCOc1ccc(C(=O)Nc2ccccc2C(=O)N2CCCC2)cc1` reads -24.2% (inactive). The result for `Cc1ccccc1NC(=O)COC(=O)c1ccc(Sc2ncn[nH]2)c([N+](=O)[O-])c1` reads -15.7% (inactive). As to `COc1ccc(S(=O)(=O)NCC(=O)NCc2cc(=O)n(C)c(=O)n2C)cc1F`, the inhibition was -9.55% (inactive).

For the compound `CCCCOCCCNC(=O)C[C@H]1C[C@@]2(C(=O)OC)C(=C[C@H](COCc3ccccc3)O[C@@H]2C)N(Cc2cccc3ccccc23)C1=O`, the inhibition was 6.59% (inactive). With `CCOC(=O)C(C(=O)c1ccccc1)C(c1ccccc1)c1nccc2ccccc12` (stereo unspecified) the figure was 14.8% (inactive); with `CCOC(=O)[C@]12CCCC3=C1N(CCC3)C(=O)[C@@H](CC(=O)N1CCSCC1)C2`, 12.6% (inactive); with `COc1ccc(C2=CN(Cc3ccccc3)C(c3ccc(OC)cc3)CC2=O)cc1` (stereo unspecified), 12.8% (inactive). With `C=CCn1c(SCC(N)=O)nnc1-c1ccccc1OC`, the inhibition was -9.59% (inactive).
